Only some compounds are listed: those with a hit (about 3% of all), similar ones and a draw of the others.
ALOX12 inh: ALOX12 (human) lipoxygenase inhibition; 1.1% of 580,000 active; purified 12hLO, xylenol orange hydroperoxide absorbance; Potency, µM (doses to about 108 µM), for inactives: at the top dose activity change, negative = inhibition, usual class: inhibitors; P18054
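Hydroperoxide product was detected by ferrous iron/xylenol orange as the 573 to 405 nm absorbance ratio. Arachidonic acid at 40 uM (final) was turned over for 30 min at room temperature by 150 nM human 12hLO, pH 7.0 Hepes buffer, after 15 min compound preincubation.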
GCN5L2 inh: blocks human GCN5L2 histone acetyltransferase. 0.21% of 390,000 active. GCN5L2 HAT assay, ThioGlo1 CoA-SH fluorescence. Potency, µM (top dose mostly 58.9 µM), for inactives: top-dose activity change, negative = inhibition, actives largely listed as inhibitors
Target sequence (Q92830 whole entry, looked up): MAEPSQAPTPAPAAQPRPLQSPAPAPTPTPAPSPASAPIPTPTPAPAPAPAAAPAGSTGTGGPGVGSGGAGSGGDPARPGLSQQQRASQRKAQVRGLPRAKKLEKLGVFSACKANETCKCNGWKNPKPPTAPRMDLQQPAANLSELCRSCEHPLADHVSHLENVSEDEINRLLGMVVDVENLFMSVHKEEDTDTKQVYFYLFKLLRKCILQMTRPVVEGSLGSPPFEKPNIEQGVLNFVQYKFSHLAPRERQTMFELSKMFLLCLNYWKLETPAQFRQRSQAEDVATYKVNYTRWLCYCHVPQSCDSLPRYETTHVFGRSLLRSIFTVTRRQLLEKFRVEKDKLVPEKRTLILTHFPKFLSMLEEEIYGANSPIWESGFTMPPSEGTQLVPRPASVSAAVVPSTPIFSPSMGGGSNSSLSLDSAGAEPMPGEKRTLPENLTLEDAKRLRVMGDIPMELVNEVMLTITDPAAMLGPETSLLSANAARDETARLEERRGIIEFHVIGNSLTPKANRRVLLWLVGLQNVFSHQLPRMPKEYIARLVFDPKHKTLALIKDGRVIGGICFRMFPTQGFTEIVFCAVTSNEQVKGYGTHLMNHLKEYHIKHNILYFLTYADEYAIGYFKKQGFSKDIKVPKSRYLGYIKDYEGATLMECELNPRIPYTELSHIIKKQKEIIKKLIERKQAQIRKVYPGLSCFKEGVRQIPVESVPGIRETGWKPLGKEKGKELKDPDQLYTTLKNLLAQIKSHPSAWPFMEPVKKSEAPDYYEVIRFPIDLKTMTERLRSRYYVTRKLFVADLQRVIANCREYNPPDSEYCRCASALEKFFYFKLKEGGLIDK
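ThioGlo1-coupled HAT assay: 20nM GCN5L2, 70uM acetyl-CoA, 75uM H3(1-25) peptide, pH 7.5. Fluorescence read at 340/540nm at start and after 20 min at room temperature.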
VDR inhibitor: inhibitors of human vitamin D receptor; 0.93% of 400,000 active; P11473; VDR-SRC2-3 peptide fluorescence polarization, 2 h; Potency, µM, without a hit: max response, negative = inhibition, hits mostly inhibitors
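Measured by FP: displacement of SRC2-3 coactivator peptide from VDR by library compounds, following a two-hour ambient incubation.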
PLK1 PBD inh: PLK1 (human) polo-box domain binding inhibition | P53350 | 2.8% of 360,000 active | Potency, µM, for inactives: max response, negative = inhibition, actives largely listed as inhibitors | AID 720504 | Plk1 PBD binding of FITC phosphopeptide, fluorescence polarization; also: series mostly up to about 57 µM; nearly all actives have a fitted effect of over 65% in size
Active calls of the source: *; ? = inconclusive; / = no result given; [ ] = remark or other dose. Calls follow the shape of the dose curve; as a rule, active = well fitted curve in the direction sought with a large enough effect; inconclusive = small, poorly fitted or top-dose-only effect, or another doubt; inactive = no such curve, though single readings can be large; an effect the other way counts as inactive or inconclusive. % is scaled to controls: 0 for no effect and ±100 for the full control effect; potency is read from the fitted curve at half-maximal effect.

SMILES	ALOX12 inh	GCN5L2 inh	VDR inhibitor	PLK1 PBD inh
CC(NS(=O)(=O)c1ccc2c(c1)OCCO2)c1ccccc1 (stereo unspecified)	23%	-6%	-1%	-4%
CCCOc1ccc(CSc2ncn[nH]2)cc1	11%	-7%	?	2.7µM*
Cc1ccc(C)c(-c2csc(NC(=O)CSc3nc4ccccc4o3)n2)c1	-14%	/	/	/
O=C(NC(c1ccccc1)c1ccc(Br)cc1)C(c1ccccc1)C1CCCC1 (stereo unspecified)	2%	/	/	/
C[C@H](NC(=O)CCn1nnc2ccccc2c1=O)C(=O)O	0%	-4%	-22%	3%
Cc1cn([C@H]2C[C@H](O)[C@@H](CNCc3ccccc3)O2)c(=O)[nH]c1=O	-25%	/	/	-10%
N#C/C(=C\c1ccc(N2CCOCC2)o1)C(=O)NCC1CCCO1 (stereo unspecified)	-21%	-8%	0%	80%
S=C(c1cn(Cc2ccc(Br)cc2)c2ccccc12)N1CCOCC1	?	-2%	?	30µM*
CCOc1ccc2nc(SCC(=O)N3CCN(S(=O)(=O)c4ccccc4)C3)[nH]c2c1	26%	/	/	/
COc1cc(/C=N/Nc2cccc(C)c2)cc(Br)c1O	2.8µM*	-5%	5%	-23%
CCCOc1ccc(NC(=O)COc2ccc(OC)cc2)c2cccnc12	22%	/	/	/
O=C(COC(=O)CSc1ccc2ccccc2c1Br)NCc1ccco1	3%	/	/	/
Cc1ccc(CNC(=O)CCc2ncc(-c3ccc(Cl)cc3Cl)o2)cc1	-18%	/	/	/
O=C(Nc1ccccc1F)c1cc(-c2ccco2)nc2ccccc12	?	/	3%	?
CCC(=O)Nc1ccc(Cl)c(NC(=S)NC(=O)c2ccco2)c1	?	-1%	-4%	27µM*
Cc1ccc(C(=O)C2CCN(CCC#N)CC2)c(C)c1	-4%	/	/	/
C=CCOc1ccccc1C(=O)/C=C1/C(=O)Nc2ccccc21	-12%	15%	22µM*	?
CC(=O)C1=C(O)C(=O)N(Cc2ccccc2)C1c1ccc(Br)cc1 (stereo unspecified)	11µM*	-17%	-7%	-26%
O=C1NC(c2cccc(Br)c2)=N/C1=C\c1ccco1	45µM*	-3%	1%	-10%
S=C(NCc1ccccc1)NCc1cccc(CNC(=S)NCc2ccccc2)c1	32µM*	-5%	?	27µM*
COc1cc(C2CC(=O)N3CN(c4ccc(C)c(Cl)c4)CSC3=C2C#N)ccc1O (stereo unspecified)	0.89µM*	/	/	/
CCOc1c2ccc(C(=O)N[C@H](C)C3CCCCC3)cc2nn1CC	-14%	0.89µM*	-26%	-18%
Cc1nc2cc(NC(=O)CN(C)C(=O)c3ccco3)ccc2o1	10%	/	/	/
COc1cc(NC(=S)Nc2cccnc2)cc(OC)c1OC	45µM*	25%	-1%	-7%
CCOC(=O)C(NC(=O)c1ccc(OC)cc1)(Nc1ccccc1F)C(F)(F)F (stereo unspecified)	39%	/	/	/
SMILES	ALOX12 inh	GCN5L2 inh	VDR inhibitor	PLK1 PBD inh
O=C(c1ccc(-n2c(SCc3cccc(F)c3)nc3ccccc3c2=O)cc1)N1CCOCC1	2%	-9%	?	27µM*
COc1ccc(S(=O)(=O)N(CC(C)C)C2CCS(=O)(=O)C2)cc1C (stereo unspecified)	2%	/	/	/
Cc1ccc(C(=O)Nc2sc(C)c(-c3ccccc3)c2C(N)=O)cc1[N+](=O)[O-]	?	-4%	-26%	19µM*
O=C(CSc1nncc(=O)[nH]1)NCc1ccccc1	?	-3%	6%	27µM*
CC1=C(C#N)C(NC(=O)CCC2CCCCC2)(C(F)(F)F)C(=O)N1 (stereo unspecified)	25%	/	/	/
O=C(NCc1ccco1)c1ccc(N2CCCCC2)c([N+](=O)[O-])c1	-14%	2%	-20%	-9%
CC[C@H]1OC(=O)[C@H](C)[C@@H](O[C@H]2C[C@@](C)(OC)[C@@H](O)[C@H](C)O2)[C@H](C)[C@@H](O[C@@H]2O[C@H](C)C[C@H](N(C)C)[C@H]2O)[C@](C)(O)C[C@@H](C)C(=NOCOCCOC)[C@H](C)[C@@H](O)[C@]1(C)O	7%	-4%	0%	-20%
O=C(c1ccc(F)cc1)N1CCC(CCc2ccc(O)cc2)CC1	2%	/	/	/
Cc1cccn2cc(CCNC(=O)c3ccco3)nc12	32%	-2%	-8%	1%
O=S(=O)(c1ccc(NC(=S)NCc2ccco2)cc1)N1CCCC1	-20%	0%	1%	-13%
Cc1ccc(-c2nc(N3CCN(C)CC3)c3ccccc3n2)cc1	-34%	2%	0%	-11%
Oc1ccc(CN2CCCc3ccccc32)c2cccnc12	/	-4%	79µM*	?
Cc1ccc2c(COC(=O)c3cc(S(=O)(=O)N(C)C)ccc3NCCO)cc(=O)oc2c1	-14%	/	/	/
Cc1ccc(OCc2nc(-c3ccccc3)no2)cc1	-26%	-18%	?	12µM*
Cc1ccc(OCCCc2c(C)n[nH]c2C)cc1	6.3µM*	-9%	4%	2%
Cc1ccc(NS(=O)(=O)c2ccc(OCC(=O)NCC3CCCO3)cc2)cc1 (stereo unspecified)	-6%	8%	-5%	30µM*
Cc1onc(-c2ccccc2)c1C(=O)OCCOc1ccccc1F	-9%	-11%	?	27µM*
CC(=O)Oc1c(-c2ccc(NC(=O)c3cccs3)cc2)c(-c2cccc(F)c2)nn1-c1ccccc1	4%	/	/	/
O=C(c1cc(-c2cccs2)nc2ccccc12)N1CCN(c2cccc(C(F)(F)F)c2)CC1	-10%	/	/	/
CCC(=O)NC(=S)Nc1ccccc1C(=O)OC	-30%	0%	-7%	-12%
CN(C)c1ccc(-c2noc([C@@H]3CCCN3Cc3nc4ccccc4n3C)n2)cn1	95%[176 µM]	/	/	/
COc1ccc(C(=O)CCN2CCN(c3ccc(OC)cc3)CC2)cc1	12%	1%	?	-24%
Cc1c(Cl)cccc1NS(=O)(=O)c1ccc2c(c1)C1C=CCC1C(c1ccc(C(=O)O)cc1)N2 (stereo unspecified)	/	?	?	11µM*
Cc1ccc(S(=O)(=O)n2nc(-c3ccc(Cl)cc3)nc2NCc2ccco2)cc1	13µM*	-10%	4%	3%
O=C(O)COc1ccccc1/C=N/O	53%	/	/	/
SMILES	ALOX12 inh	GCN5L2 inh	VDR inhibitor	PLK1 PBD inh
CC(C)COc1cccc(C(=O)NC(=S)Nc2cccc(NC(=O)c3ccccc3Cl)c2)c1	28µM*	22%	3%	2%
Cc1[nH]n(-c2cccc3ccccc23)c(=O)c1/C=N/NC(=O)c1cccc([N+](=O)[O-])c1	45µM*	-5%	10%	-19%
Cn1nc(C(F)(F)F)cc1Oc1ncc(C(F)(F)F)cc1Cl	-13%	-15%	1.4µM*	-12%
O=C(CCN1C(=O)NC2(CCCC2)C1=O)Nc1cccc2cccnc12	-15%	/	/	/
CCOC(=O)c1[nH]c2ccccc2c1NC(=O)c1ccc(S(=O)(=O)N(C)C)cc1	22%[57.4 µM]	-3%	6%	-13%
Nc1ccccc1SCc1csc(-c2ccc(Cl)cc2)n1	?	3%	?	9.5µM*
CC(C)CCN1CCCC2(C1)C(=NC1CCCCC1)NC(=O)N2c1cc(F)cc(F)c1 (stereo unspecified)	-1%[6.33 µM]	/	/	/
O=C(NCCc1ccccc1)c1nc(-c2cccc3[nH]ccc23)no1	-34%	/	/	/
COc1ccc(CCNC(=O)C2CCN(c3nc(Cl)nc4nc[nH]c34)CC2)cc1OC	-1%	/	/	/
Cc1cc(=O)n2nc(-c3ccccc3)sc2c1C#N	2%	-4%	?	21µM*
Cc1ccc(/C(C#N)=C\c2ccc(N3CCOCC3)o2)cc1	13µM*	-6%	?	12%

Screens: PubChem BioAssay, National Center for Advancing Translational Sciences (NCATS)
